In all, about 39,000 compounds went through this assay and about 1,500 (3.8%) were called active. Many of the other results were omitted from the sample, so actives are more common in it than they were.
These compounds were tested on HSkMC (human skeletal muscle cells) (assay: cytotoxicity call (relative viability < 0.9)). Conditions: 10 µM.
With `O=C(CN1CCOCC1)NCC[C@@H]1CC[C@@H](NC(=O)c2ccccc2F)[C@H](CO)O1` the cytotoxicity call was “inactive”. In the case of `C[C@@H]1CCCCO[C@@H](CN(C)Cc2ccc(C(F)(F)F)cc2)[C@@H](C)CN([C@H](C)CO)C(=O)c2cc(NS(C)(=O)=O)ccc2O1`, the cytotoxicity call is reported as “inactive”. `c1ccc(Nc2ncnc3sc(-c4ccccc4)cc23)cc1` was tested, and the cytotoxicity call was “inactive”. In the case of `C[C@H](CO)N1C[C@H](C)[C@@H](CN(C)Cc2ccc(Cl)c(Cl)c2)Oc2c(NC(=O)Nc3ccccc3)cccc2C1=O`, the cytotoxicity call is reported as “active”. With `COc1ccccc1C#Cc1cnc2c(c1)C(=O)N([C@H](C)CO)C[C@H](C)[C@@H](CN(C)C(=O)CC1CC1)O2` the cytotoxicity call was “inactive”. In the case of `CC(C)NC(=O)N1Cc2cc(C(=O)NC3Cc4ccccc4C3)nc(-c3cccc(-c4cccnc4)c3)c2[C@H]1CCO`, the cytotoxicity call is reported as “active”. For `Cc1c(C)c2ccc(O[C@@H]3O[C@H](CO)[C@H](O)[C@H](O)[C@H]3O)cc2oc1=O`, the cytotoxicity call was “inactive”. In the case of `C[C@H](CO)N1C[C@H](C)[C@H](CN(C)Cc2ccc(Oc3ccccc3)cc2)Oc2c(NC(=O)Nc3cccc4ccccc34)cccc2C1=O`, the cytotoxicity call is reported as “inactive”. In the case of `C[C@H](CO)N1C[C@H](C)[C@@H](CN(C)Cc2ccc(Oc3ccccc3)cc2)Oc2ccc(NC(=O)C3CCCCC3)cc2CC1=O`, the cytotoxicity call is reported as “inactive”. `N[C@@H]1CONC1=O` was tested, and the cytotoxicity call was “inactive”. In the case of `C[C@H](CO)N1C[C@H](C)[C@@H](CN(C)Cc2ccc(C(F)(F)F)cc2)OCc2ccccc2-c2c(n(C)c3ccccc23)C1=O`, the cytotoxicity call is reported as “inactive”. For `C[C@@H]1CN([C@H](C)CO)C(=O)Cc2cc(NC(=O)CCCCCC(=O)Nc3ccccc3N)ccc2O[C@H]1CN(C)Cc1ccc(C(F)(F)F)cc1`, the cytotoxicity call was “inactive”. In the case of `C[C@@H]1CCCCO[C@@H](CN(C)C(=O)NC2CCCCC2)[C@H](C)CN([C@@H](C)CO)C(=O)c2cc(NC(=O)CCC(F)(F)F)ccc2O1`, the cytotoxicity call is reported as “inactive”. With `C[C@@H]1CN([C@H](C)CO)C(=O)Cc2cc(NS(=O)(=O)c3cn(C)cn3)ccc2O[C@H]1CN(C)C(=O)Nc1ccc(F)cc1` the cytotoxicity call was “inactive”. For `C[C@@H]1CN([C@@H](C)CO)S(=O)(=O)c2ccc(/C=C/c3ccccc3)cc2O[C@@H]1CN(C)C(=O)Nc1cc(F)ccc1F`, the cytotoxicity call was “inactive”. With `C[C@@H]1CN([C@H](C)CO)C(=O)c2cc(NS(=O)(=O)c3ccc(Cl)cc3)ccc2O[C@H]1CN(C)Cc1ccc(Oc2ccccc2)cc1` the cytotoxicity call was “active”. `C[C@H](CO)N1C[C@H](C)[C@@H](CN(C)CC2CCCCC2)Oc2ccc(NC(=O)Nc3ccc(C(F)(F)F)cc3)cc2C1=O` was tested, and the cytotoxicity call was “inactive”. `CN1N=C2CCN(C(=O)[C@@H](COCc3ccccc3)NC(=O)C(C)(C)N)C[C@@]2(Cc2ccccc2)C1=O` was tested, and the cytotoxicity call was “inactive”. In the case of `Nc1ccc(CCNc2ncnc3c2ncn3[C@@H]2O[C@H](CO)[C@@H](O)[C@H]2O)cc1`, the cytotoxicity call is reported as “inactive”. In the case of `C[C@@H]1CN([C@@H](C)CO)C(=O)c2cc(NC(=O)Nc3ccc4c(c3)OCO4)ccc2O[C@@H](C)CCCCO[C@@H]1CN(C)Cc1ccc(C(=O)O)cc1`, the cytotoxicity call is reported as “inactive”. For `COCC(=O)Nc1ccc2c(c1)OC[C@@H](C)N(C(=O)Cc1ccccn1)C[C@@H](C)[C@@H](OC)CN(C)C2=O`, the cytotoxicity call was “inactive”. In the case of `COc1ccc(S(=O)(=O)Nc2cccc3c2O[C@@H](CN(C)S(=O)(=O)c2ccccc2)[C@@H](C)CN([C@H](C)CO)C3=O)cc1`, the cytotoxicity call is reported as “inactive”. With `CCn1cc(-c2ccnc3[nH]c(-c4cccc(CN(C)C)c4)cc23)c(-c2ccc(NC(=O)N(C)C)cc2)n1` the cytotoxicity call was “active”. `COC[C@H]1CN(C)N=C(C2CC2)O1` was tested, and the cytotoxicity call was “inactive”.
